Assay results published in PubChem BioAssay AID2732 (Emory University Molecular Libraries Screening Center, 2010).
In all, about 220,000 compounds went through this assay and about 8,200 (3.7%) were called active. The list comes from a sample in which actives are over-represented; it also holds similar structures and randomly drawn compounds. Unmarked numbers belong to inactive results.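 The calls were made as follows: active = compounds that reduced the stress-induced luciferase reporter signal by more than about 70% of percent inhibition (limit read from the data); inactive = the rest.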

Assay: inhibitors of CHOP promoter induction, primary screen, cell-based, unfolded protein response, luciferase reporter (AID 2732);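 also: 0% = tunicamycin plus vehicle and 100% = wells without tunicamycin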
Details: CHO-K1 CHOP-promoter luciferase, tunicamycin-induced, 15-18 h; at 10 µM; active compounds read high

| SMILES | inhibition |
| --- | --- |
| Cc1nc2sc(C(=O)c3ccccc3)c(N)c2c2c1CCCC2 | 0.62% |
| Cc1ccc2c(c1)c1ncn(Cc3ccc(F)cc3)c(=O)c1n2C | 21.6% |
| Cn1c2ccccc2c(=O)c2c(=O)n(Cc3ccco3)c(COc3ccccc3)nc21 | -34.3% |
| Cc1ccc(-n2ncc3c(=O)n(-c4ccc(C)c(C)c4)c(-c4ccco4)nc32)cc1 | 37.9% |
| CCC(C)NC(=O)c1c(N)n(/N=C/c2cccs2)c2nc3ccccc3nc12 (configuration not stated) | 67.4% |
| Cc1ccc(OC(=O)c2c(C)nn(-c3ccccc3)c2C)cc1 | 5.12% |
| CCCSc1nc2c(c(=O)n(C)c(=O)n2C)n1Cc1ccc(C)cc1 | 77.2% (active) |
| COc1ccc(CCNC(=O)C(=O)NCC2CCNCC2)cc1OC | -6.48% |
| CCCCN1C(=O)/C(=C/C=C2/C=Cc3ccccc3N2CC)SC1=S | 70.5% (active) |
| COc1ccc(CCn2c(NN=C3CCCC3)nc3c2c(=O)[nH]c(=O)n3C)cc1 | -6.27% |
| CSc1nc(C)cc(SC(C(C)=O)C(=O)Nc2ccccc2)n1 (configuration not stated) | 9.45% |
| O=c1c(-c2ccccc2)coc2c(CN3CCOCC3)c(O)ccc12 | -10.6% |
| Cn1c(=O)c2c(nc(OCc3cccnc3)n2Cc2ccccc2)n(C)c1=O | 7.91% |
| CCCn1c(C)cc(C(=O)COC(=O)c2c(C)nn(-c3ccccc3)c2C)c1C | 52.2% |
| CCOC(=O)CN(Cc1ccc(OC)c(OC)c1)S(=O)(=O)c1ccc(OC)cc1 | -1.05% |
| CCCC(=O)Nc1ccc(Cl)c(NC(=O)c2ccc(Br)o2)c1 | 40.2% |
| C[C@H](NC(=O)c1nc[nH]c1C(=O)N[C@@H](C)C(=O)OC(C)(C)C)C(=O)OC(C)(C)C | 1.44% |
| CC(O)c1nc2c(c(=O)n(C)c(=O)n2C)n1C (configuration not stated) | 10.6% |
| Clc1ccc(Cc2nnc(-c3cccs3)o2)cc1 | -8.41% |
| CCCCN1CCNC1=S | 11% |
| Cc1ccc(S(=O)(=O)N(C)C)cc1NC(=O)COC(=O)c1c(C)noc1C | 22.9% |
| CSc1nnc(SCc2nc3sc(C(=O)O)c(C)c3c(=O)[nH]2)s1 | 3.13% |
| Cc1c(CCC(=O)O)c(=O)oc2cc3occ(-c4ccccc4)c3cc12 | 37.1% |
| O=C(Nc1ccc2ccccc2c1)Nc1ccc2snnc2c1 | 79.2% (active) |
| CN(CC(O)COc1ccc(S(=O)(=O)N2CCOCC2)cc1Cl)C1CCCCC1 (configuration not stated) | 9.37% |

| SMILES | inhibition |
| --- | --- |
| CCCC(=O)Nc1ccc2c(c1)nc(CCNC(=O)c1ccco1)n2C | -14.7% |
| COc1cc(/C=C(\C#N)C(=O)Nc2ccc3ccccc3c2)c([N+](=O)[O-])cc1OC | -24.5% |
| O=C(CCCCCN1C(=O)c2cccc3cccc(c23)C1=O)NCc1ccco1 | 7.37% |
| CSc1nnnn1-c1c(C)cc(C)cc1C | 3.56% |
| O=c1[nH]c2cccnc2n1-c1ccc([N+](=O)[O-])cc1 | 16.2% |
| CCOC(=O)c1c(NC(=O)c2ccc(Br)o2)sc2c1CCCC2 | 22.6% |
| Cc1cc(C2=NNC(=Nc3ccc(S(=O)(=O)N4CCOCC4)cc3)SC2)c(C)n1CC1CCCO1 (configuration not stated) | 6.71% |
| Cc1cccc(C(=O)Nc2ccccc2N2CCN(c3ccc(F)cc3)CC2)c1 | 30.4% |
| c1ccc(CC2CCN(c3nc4ccccc4n4cnnc34)CC2)cc1 | 76.1% (active) |
| CCN(CC)C(=O)CN(c1cccc([N+](=O)[O-])c1)S(=O)(=O)c1ccccc1 | 0.69% |
| Cc1nc2cc(NC(=O)Nc3cccc(F)c3)ccc2n1C | -0.84% |
| CC1=C/C(=N\S(=O)(=O)c2ccccc2)C(C(C)C)=CC1=O | 49.7% |
| Nc1scc[n+]1Cc1cccc2cccnc12 | 12% |
| O=C(Nc1nnc(COc2ccccc2)s1)Nc1ccccc1F | 96.7% (active) |
| COc1cccc(CNC(=O)c2n[nH]c3ccccc23)c1 | 15.2% |
| Cc1ccc(SCCC(=O)OCC(=O)Nc2ncc(Cl)cc2Cl)cc1 | 82% (active) |
| Nc1nc(SC23CC4CC(CC(C4)C2)C3)ns1 | 11.6% |
| CCc1ccc2c(c1)C(c1ccc([N+](=O)[O-])cc1)=NNC(c1ccccc1)=N2 | 93.7% (active) |
| COc1ccc(NC(=S)Nc2ccccc2Cl)cn1 | 1.96% |
| CCN1/C(=C/C(=S)Nc2ccccc2)Sc2ccccc21 | -10.3% |
| Cc1ccccc1NC(=O)C(C)c1ccc(-c2ccccc2)c(F)c1 (configuration not stated) | 70.4% (active) |
| O=C(c1ccc(Cl)cc1)c1cnc(Nc2ccccc2)s1 | 70.1% (active) |
| CCCSc1nc2c(c(=O)[nH]c(=O)n2C)n1CCc1ccccc1 | 19.8% |
| O=C(NCCN1CCOCC1)c1ccc2c(c1)N(Cc1ccc(Cl)cc1)CCS2 | 15% |
| COc1ccc(CN(Cc2ccc(OC)cc2)C(=O)c2cccs2)cc1 | -9.17% |

| SMILES | inhibition |
| --- | --- |
| O=C(Nc1ccc(F)c(Cl)c1)C1CCN(S(=O)(=O)c2cccnc2)CC1 | 24.3% |
| Cc1sc2nc(COC(=O)C(NC(=O)c3ccc(Cl)cc3Cl)C(C)C)[nH]c(=O)c2c1C (configuration not stated) | 95.4% (active) |
| COc1ccc(SC[C@H](Cc2ccccc2)N2CCN(CCc3ccccc3)CCC2=O)cc1 | 26.9% |
| O=C(O)C(NS(=O)(=O)c1cccc2nsnc12)c1ccccc1 (configuration not stated) | 16% |
| CN(C)CCCN(Cc1cc2cc3c(cc2[nH]c1=O)OCCO3)C(=O)NC1CCCCC1 | 5.43% |
| O=C(c1ccco1)N1CCN(CCOc2ccccc2)CC1 | 1.67% |
| CCOC(=O)c1sc(NC(=O)CSc2nnc(-c3ccco3)o2)c(C(=O)OCC)c1C | 19.2% |
| COC(=O)C1=C(C)N(C)C(C)=C(C(=O)OC)C1c1cccc(Br)c1 | 71.4% (active) |
| CN(C)S(=O)(=O)c1cccc(-c2nn(-c3ccccc3)cc2/C=C2\SC(=S)N(CC(=O)O)C2=O)c1 | 4.39% |
| CCOC(=O)c1c(C)[nH]c2c1-c1ccccc1C(=O)C2=O | 108% (active) |
| Cc1nn(-c2ccccc2)c2sc(C(=O)N(Cc3ccco3)C(C)C(=O)NC(C)(C)C)cc12 (configuration not stated) | 80.4% (active) |
| O=S(=O)(/N=C(/Nc1ccccn1)c1ccccc1)c1ccc(Cl)cc1 | 8.33% |
| CNC(=O)c1ccsc1NC(=O)c1ccc(S(=O)(=O)N2CCc3ccccc32)cc1 | 37.3% |
| Cc1cccc(NC(=O)Nc2nnc(-c3ccccc3)o2)c1 | -9.17% |
| Cc1nc(SCC(=O)Nc2cc(C)on2)c2c(C)c(C)sc2n1 | 69.6% |
| COC(=O)c1cc(NC(=O)c2cc(C(C)(C)C)nn2Cc2cccc(C)c2)ccc1N1CCOCC1 | 42.8% |
| N#C/C(=C/c1ccc(-c2ccccc2[N+](=O)[O-])o1)C(=O)NCCN1CCCCC1 | 22.9% |
| COCCNC(=S)N1CCN(C)CC1 | -18.1% |
| Nc1nc(NC(=O)/C=C/c2ccc(F)cc2)nn1-c1ccccc1 | 18.8% |
| CCOC(=O)C(=O)C1C(=O)Nc2ccccc21 (configuration not stated) | 17.5% |
| O=C(Nc1ccccc1)Nc1nnc(COc2ccccc2F)s1 | 9.53% |
| O=C(NCc1cccnc1)c1ccc(CS(=O)(=O)c2ccc(Br)cc2)o1 | 61.7% |
| Cn1c(C(=O)O)ccc1S(=O)(=O)N(Cc1ccccc1)Cc1ccccc1 | 2.64% |
| Cc1ccc(NC(=O)C/C(N)=N/O)cc1Cl | 1.88% |
| O=C(Nc1ccc(Cl)cc1)OCc1cc(-c2ccccc2)on1 | 89.7% (active) |

| SMILES | inhibition |
| --- | --- |
| CN(C)CCOc1ccc(Cl)cc1C(C)(C)C | -2.87% |
| S=c1[nH]nc(-c2cccs2)n1/N=C/c1cn(-c2ccccc2)nc1-c1ccc(Cl)cc1 | 57.5% |
| CC(=O)c1cc(NC(=O)c2ccccc2)c(=O)oc1/C=C/N(C)C | 11.8% |
| CCOc1ccc(N=C2NC(=O)S/C2=C\c2ccc(O)cc2)cc1 | 64.1% |
| Cc1cc(-c2nc(C)c(-c3nnc(SCC(=O)Nc4ccccc4)n3C)s2)no1 | 5.16% |
| COc1ccc2[nH]c(C(=O)Nc3ccccc3Cl)cc2c1 | 2.73% |
| O=C(COc1cc(Cl)c(Cl)cc1Cl)NCCc1ccccn1 | -12.8% |
| FC(F)(F)c1cccc(-c2nc(COc3ccc(Cl)cc3Cl)no2)c1 | -14.1% |
| COc1cc(/C=N/Nc2nc3ccccc3s2)ccc1O | 3.98% |
| Cc1noc(C)c1-c1nc(CSc2ccc(Cl)cc2)no1 | 20.1% |
| C=C(C)COc1ccc(-c2n[nH]c(C)c2-c2ccccc2OC)c(O)c1 | 105% (active) |
| C=CCNC(=S)N/N=C/c1ccc(C)s1 | -20% |
| Cc1ccc(NC(=O)Nc2nnc(-c3ccncc3)s2)cc1 | 40.9% |
| CN(C)C(=S)Nc1ccc(Br)cc1Cl | -7.26% |
| CC(C)Cc1ccc(C(C)C(=N)N)cc1 (configuration not stated) | 4.47% |
| CCC(C(=O)OCC(=O)Nc1ccc(C(=O)Nc2ccc(OC)cc2)cc1)c1ccccc1 (configuration not stated) | 89.3% (active) |
| CCN1/C(=C\c2ccc3ccccc3[n+]2CC)Sc2cc(C)ccc21 | 87.5% (active) |
| O=c1oc(-c2ccccc2NS(=O)(=O)c2ccc(Cl)cc2)nc2ccccc12 | 21% |
| CCc1ccc(-c2nn(-c3ccccc3)cc2CSC(=N)N)cc1 | 103% (active) |
| CCOc1cc(/C=C(\C#N)c2nc(-c3cccs3)c(NC(C)=O)s2)ccc1O | -1.5% |
| Cc1ccc(F)cc1NC(=O)N1CCCN(c2ccc(C(F)(F)F)cn2)CC1 | 1.83% |
| CCOC(=O)c1cc(NC(=O)c2ccc(Cl)cc2)c(=O)oc1-c1ccccc1 | 77.2% (active) |
